Compound activity as filed in PubChem BioAssay.
RORgamma inh – qHTS for inhibitors of ROR gamma transcriptional activity; Nuclear receptor ROR-gamma (Mus musculus), P51450; Drosophila S2 Gal4-RORgamma UAS-luciferase reporter, 20 h; Potency, µM (series often up to 53.6 µM), for the others: top-dose activity change, negative = inhibition, usual class: inhibitors; actives 5.4% (n = 310,000); also: potency is read from the fitted curve at half-maximal effect; nearly all actives have a fitted effect of over 60% in size
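ROR gamma transcriptional activity was tracked as Gal4-UAS luciferase output in stably transfected Drosophila Schneider cells, with compound added 1 hr before 700 uM copper sulfate induction and a 20 hr ambient-temperature incubation.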
TSHR antagonist – Antagonists of the Thyroid Stimulating Hormone Receptor: HTS campaign. Thyrotropin receptor (Homo sapiens), P16473. TSHR-expressing cells, TSH-stimulated cAMP HTRF, 2 h; active compounds read low. activity change, negative = inhibition, % at 11.5 µM. actives 0.2% (n = 330,000). AID 504810, 2011;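 active = activity change below a set negative limit, meaning inhibition stronger than a set level, cut at about -70% in these data; inconclusive = activity change between two set negative limits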
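Antagonism was scored as loss of TSH-driven cAMP in TSHR cells, stimulated with 4nM TSH (EC80) for 2 hours at 37 deg C and detected by homogeneous HTRF competition immunoassay.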
Gal4-VP16 FLuc – VP16 counterscreen qHTS for inhibitors of ROR gamma transcriptional activity | Drosophila S2 Gal4-VP16 UAS-luciferase, luminescence, 20 h | actives 3.5% (n = 310,000) | Potency, µM (top dose mostly 53.6 µM), for inactives: top-dose activity, negative = inhibition, actives largely listed as inhibitors;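 also: Gal4-VP16 expression switched on by copper sulfate through the metallothionein promoter; potency is read from the fitted curve at half-maximal effect; nearly all actives have a fitted effect of over 50% in size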
B2AR arrestin – qHTS assay of beta-arrestin-biased ligands of beta2-adrenergic receptor. Beta-2 adrenergic receptor (Homo sapiens), P07550. beta-arrestin recruitment to beta2AR, cell-based reporter. Potency, µM (series often up to 46.1 µM), inactives show at the top dose activation, most hits filed as activators. actives 0.02% (n = 330,000). AID 492947, 2010;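 also: potency is read from the fitted curve at half-maximal effect; 0% = DMSO controls and full agonism = EC100 isoproterenol or metaproterenol; nearly all actives have a fitted effect of over 65% in size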
Target sequence (P07550 whole entry, looked up): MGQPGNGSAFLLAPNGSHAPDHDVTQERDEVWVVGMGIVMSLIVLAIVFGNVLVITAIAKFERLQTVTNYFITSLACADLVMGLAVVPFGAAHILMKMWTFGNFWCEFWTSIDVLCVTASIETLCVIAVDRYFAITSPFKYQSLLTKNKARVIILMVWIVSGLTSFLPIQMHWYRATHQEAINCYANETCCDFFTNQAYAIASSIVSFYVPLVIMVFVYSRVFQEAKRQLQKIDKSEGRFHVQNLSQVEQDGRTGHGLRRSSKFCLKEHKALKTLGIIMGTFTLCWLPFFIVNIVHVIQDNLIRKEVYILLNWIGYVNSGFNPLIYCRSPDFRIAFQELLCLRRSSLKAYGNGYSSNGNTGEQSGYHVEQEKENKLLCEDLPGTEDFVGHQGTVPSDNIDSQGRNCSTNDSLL
ELG1 DNA repair – qHTS screen for small molecules that inhibit ELG1-dependent DNA repair in human embryonic kidney (HEK293T) cells expressing luciferase-tagged ELG1; HEK293T ELG1-luciferase reporter, luminescence, 16 h; DNA damage induced by 5-fluorouridine; AID 504467, 2011; Potency, µM (highest dose often 46.1 µM), for the others: at the highest dose activity change, negative = inhibition, most hits filed as inhibitors; actives 2.3% (n = 330,000); also: potency is read from the fitted curve at half-maximal effect; nearly all actives have a fitted effect of over 55% in size
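Quantitative HTS, concentration-response format. 2,000 cells/well co-treated with 5-fluorouridine and compound, 16 hr in 5% CO2 at 37 °C; ONE-Glo luminescence read after 30 min.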
Numbers without * were called inactive; ? = inconclusive; · = not tested or not shown; [ ] = dose if it differs, or a comment. Sampled rows, rich in hits. Any-hit rate of the full collection: about 7.5%. Unless noted, calls follow the shape of the dose curve; as a rule, active = well fitted curve in the direction sought with a large enough effect; inconclusive = small, poorly fitted or top-dose-only effect, or another doubt; inactive = no such curve, though single readings can be large; an effect the other way counts as inactive or inconclusive. Unless noted, % is scaled to controls: 0 for no effect and ±100 for the full control effect.

SMILES	RORgamma inh	TSHR antagonist	Gal4-VP16 FLuc	B2AR arrestin	ELG1 DNA repair
Cc1cc(NC(=S)Nc2ccccc2)ccc1Br	10µM*	3	?	0%	9%
O=C(c1ccccc1)N1N=C(C(F)(F)F)CC1(O)c1ccc(F)cc1 (centres undefined)	20µM*	23	?	4%	-16%
CCOC(=O)c1ccc2c(c1)n(CC)c(C)[n+]2CC	1%	-3	1%	0%	?
Cc1cc(NC(=O)c2cc(-c3ccccc3)on2)n(-c2ccccc2)n1	-1%	-7	-8%	0%	2%
COc1cc(OC)c(OC)cc1/C=N/Nc1nc2ccccc2[nH]1	-30%	-12	-2%	0%	?
CCOC(=O)CNC(=O)c1sc2ncnc(N3CCc4ccccc4C3)c2c1C	?	13	?	0%	18µM*
CC1CCc2c(sc(NC(=O)CSc3nc(N)cc(=O)[nH]3)c2C(N)=O)C1 (centres undefined)	·	14	·	0%	-9%
CCN(Cc1ccncc1)C(=O)c1ccc2c(c1)S(=O)(=O)c1ccccc1C2=O	-19%	-6	3%	0%	0%
CC(=O)Nc1cc2c(s1)c1cnn(Cc3ccccc3F)c(=O)c1n2C	·	-16	·	0%	·
O=C(CN1CCN(S(=O)(=O)N2CCOCC2)CC1)Nc1cc(Cl)cc(Cl)c1	14%	8	-20%	0%	-11%
COCCN(C(=S)Nc1cc(C)cc(C)c1)C(C)c1ccco1 (centres undefined)	8.9µM*	-2	4%[10 µM]	0%	-17%
Oc1[nH]c(N=C2N=c3ccccc3=N2)c2ccccc12	0.5µM*	12	2.5µM*	?	?
O=[N+]([O-])c1ccc2c(c1N1CCCCC1)=NC1(CCCCC1)[N+]=2[O-]	15%	-7	-3%	0%	0%
C(=N\Nc1nc2ccccc2s1)/c1cccs1	1.3µM*	-3	3.2µM*	0%	?
C/C(=N\NC(=O)Cn1nnc2ccccc21)c1ccco1	27%	-1	0%	0%	1%
Cc1ccccc1Nc1nc(-c2sc(NC(=O)c3cccc(Cl)c3)nc2C)cs1	13µM*	5	?	0%	3%
O=C1ON=C(c2ccccc2)/C1=C/c1ccc(-c2ccccc2[N+](=O)[O-])o1	?	-20	10µM*	10%	?
CCOc1ccc(NC(=O)CSc2nc3ccccc3nc2N2CCOCC2)cc1	18%	-2	0%	0%	?
O=C(Nc1nc2ccccc2s1)c1ccc(Cl)s1	8.9µM*	-12	-33%	1%	?
CCn1nc(C(=O)NC2=NCCS2)c2ccccc2c1=O	-68%	1	-3%	0%	-3%
Fc1ccc(-c2cnc3n2CCCCC3)cc1	11µM*	-1	-15%	0%	?
O=[N+]([O-])c1ccc(O)c2ncccc12	0.28µM*	17	0.56µM*	?	?
Cc1nc2nc(C)c(CCC(=O)N3CCN(c4ccccn4)CC3)c(C)n2n1	18%	-2	-3%	-1%	0%
CCN1C(=O)[C@H]2[C@H]3[C@H](O)[C@H](O)C/C(=N/NC(=O)OCc4ccccc4)[C@@H]3CC[C@@H]2C1=O	-14%[10 µM]	·	-4%[10 µM]	·	·
COc1ccccc1-c1cc(NCc2ccccc2)ncn1	12%	·	-1%	·	·
CN(C)c1ccc(-c2noc(C3CCN(C(=O)Nc4ccc(Cl)cc4)CC3)n2)cc1	-2%	1	1%	0%	?
Nc1ccccc1C(=O)CC(N)C(=O)O (centres undefined)	13µM*	·	28µM*	·	·
CCCCCCCCCCCC(=O)OCC(O)CO (centres undefined)	8%[10 µM]	·	-1%	·	·
Cc1occc1C(=O)N1CCN(c2ccc([N+](=O)[O-])cc2)CC1	-3%	6	1%	0%	19%
